# Source: the supplement of paper PMC12636033
# ± gives the standard deviation of the averaged measurements. The full ranking holds about 33,000 sequences; the median of “E-score (rank enrichment, -0.5 to 0.5)” is about -0.0075, and the highest 2% start at about 0.23. The sample as a whole holds a higher share of the highest values than the screen did.
# System: WT Max(13-93) synthetic (M65Nle)
# Assay: PBM 8-mer E-score (E-score (rank enrichment, -0.5 to 0.5)); higher = stronger preferential binding
# Experimental: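 Protein binding microarray (universal PBM chip covering all 10-mers in fixed probe flanks) with chemically synthesized human Max(13-93) bHLH-LZ analogs (not full-length Max) bearing noncanonical residues (hArg, Tha, Aib, Nle at 65) and aromatic Cys staples. Read-out per 8-mer (and its reverse complement): E-score (rank-based enrichment, -0.5 to 0.5) and Z-score of median probe intensity.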
row,Sequence,PBM 8-mer E-score
1,AAATGCAT,0.229 ± 0.035
2,CTATTTTA,0.0787 ± 0.12
3,CTATGGTA,0.0296 ± 0.11
4,ATTCGGGA,-0.128 ± 0.12
5,TGTACGAA,0.0875 ± 0.095
6,AACGTAGT,-0.0406 ± 0.12
7,AAGGTTGA,0.14 ± 0.0094
8,ATGTGGAG,0.1647 ± 0.0014
9,GTGGAGTA,-0.0124 ± 0.029
10,ACCATTCG,-0.0773 ± 0.11
11,TCTAATAA,0.272 ± 0.069
12,ACTGGTTG,-0.086 ± 0.065
13,CGGGCTCA,-0.237 ± 0.039
14,CGTACCAG,-0.0661 ± 0.0056
15,AAGATATC,0.0756 ± 0.073
16,TAAACATA,0.299 ± 0.0097
17,CTGCCAAG,-0.0342 ± 0.067
18,GCAGACCA,-0.213 ± 0.1
19,ATACAAAT,0.249 ± 0.035
20,GGATGATA,-0.00911 ± 0.064
21,GACATAAC,0.17 ± 0.0081
22,AACATGCT,0.242 ± 0.035
23,CCGCCCCC,-0.124 ± 0.051
24,GGCAGATA,0.116 ± 0.062
25,ATATTACC,0.267 ± 0.029

row,Sequence,PBM 8-mer E-score
1,ACATCCGA,-0.16 ± 0.072
2,ATATTGAA,0.114 ± 0.03
3,GTCATAAC,0.0805 ± 0.074
4,ATACCACG,0.255 ± 0.015
5,CGTGCACG,0.293 ± 0.049
6,CTATCATA,0.1619 ± 0.00089
7,AAGACACC,-0.137 ± 0.085
8,ACGACCAA,-0.0717 ± 0.22
9,AAATGCGA,-0.0159 ± 0.018
10,AAGGTGAC,-0.1212 ± 0.00044
11,CATAGGTA,0.00152 ± 0.065
12,AACATGTG,0.412 ± 0.017
13,AAAAACAC,0.251 ± 0.05
14,TCACGTAA,0.129 ± 0.01
15,ACCGCTAG,-0.0126 ± 0.12
16,AAACAAGT,0.0146 ± 0.12
17,AAGGGCGT,-0.0104 ± 0.031
18,GTGTGATA,0.161 ± 0.094
19,AATATATG,0.251 ± 0.011
20,CACCCTCC,0.202 ± 0.054
21,ATGCAACG,0.0584 ± 0.039
22,AGATGGAC,-0.09113 ± 0.00061
23,AGAAGTAG,0.0117 ± 0.017
24,ACAACACA,0.23 ± 0.091
25,AGTTATCA,0.07501 ± 0.00026

row,Sequence,PBM 8-mer E-score
1,TACATGCA,0.196 ± 0.084
2,CATAAATA,0.313 ± 0.0091
3,CCATAACA,0.236 ± 0.036
4,ACTTGGTC,0.0597 ± 0.089
5,CTGCCGGA,-0.102 ± 0.082
6,AGATAATA,0.131 ± 0.045
7,AGTGGCAT,0.077 ± 0.041
8,GTCCTAAC,-0.0552 ± 0.13
9,CCATTGGG,-0.154 ± 0.1
10,GTGTGCTA,0.0416 ± 0.009
11,GCTGATGA,-0.087 ± 0.06
12,AGATGTAG,0.0391 ± 0.11
13,CAATAAAA,0.29 ± 0.011
14,AGGTGGTC,-0.0706 ± 0.0051
15,TACGTGAA,0.0446 ± 0.099
16,GAATGACA,0.0853 ± 0.076
17,CTCATGTA,0.138 ± 0.03
18,GGCGCCAC,-0.0393 ± 0.073
19,AAGTGTCT,-0.104 ± 0.07
20,ACATGATC,0.241 ± 0.024
21,AAACCCAT,0.236 ± 0.013
22,ATTATTAA,0.172 ± 0.066
23,CCGTGAGC,-0.142 ± 0.048
24,TATGATAA,0.201 ± 0.065
25,GAGAAAAC,-0.0792 ± 0.0078

row,Sequence,PBM 8-mer E-score
1,GTCATCAA,0.0407 ± 0.073
2,CACGTATG,0.0325 ± 0.16
3,GTGATTTA,0.27 ± 0.0069
4,ACTCTTAC,0.0838 ± 0.051
5,ACGCACGA,0.143 ± 0.032
6,ATTGCGTA,0.188 ± 0.035
7,GACGTGAC,-0.0117 ± 0.088
8,ACTAGACT,0.0207 ± 0.063
9,CTATAACA,0.129 ± 0.045
10,GACTATAA,0.13 ± 0.0092
11,CTATCTCC,-0.00138 ± 0.076
12,AACAATTA,0.248 ± 0.061
13,ACGTGGGC,0.33 ± 0.012
14,TCCCGGGA,-0.251 ± 0.0053
15,AGGAGATA,0.0677 ± 0.065
16,ACAGTATA,0.134 ± 0.0089
17,GTAAAATA,0.0829 ± 0.0054
18,GCGGCCGA,-0.21 ± 0.09
19,CCTTCGAA,0.0583 ± 0.015
20,CCGACGTA,-0.103 ± 0.022
21,CTGAGGAA,-0.111 ± 0.035
22,CGCGTGCC,0.124 ± 0.062
23,ACATGGTC,0.319 ± 0.016
24,TATCATAA,0.239 ± 0.1
25,GGCTACCC,-0.19 ± 0.032

row,Sequence,PBM 8-mer E-score
1,CATGCACA,0.353 ± 0.0061
2,CGATGCCC,-0.19 ± 0.045
3,GTAGGTAA,0.232 ± 0.042
4,ACGAGTCG,-0.0792 ± 0.021
5,ACAAACAC,0.268 ± 0.053
6,AATGATAA,0.146 ± 0.062
7,ATCACGTG,0.481 ± 0.006
8,AAACACAT,0.287 ± 0.014
9,AACATGTC,0.12 ± 0.037
10,GCACGTAC,0.0338 ± 0.094
11,AAGATAAG,0.152 ± 0.024
12,AAGTTAAT,0.234 ± 0.036
13,CTGAACGC,-0.243 ± 0.0048
14,CGATCGTC,-0.278 ± 0.042
15,CATAAGCG,-0.0132 ± 0.16
16,ATCACGTA,0.174 ± 0.1
17,CGTATACC,-0.109 ± 0.063
18,GTCGGAAA,-0.0618 ± 0.062
19,ATTAATAC,0.102 ± 0.0018
20,AACATACG,0.246 ± 0.04
21,CCCCCGTC,-0.0979 ± 0.09
22,GGACATCC,-0.188 ± 0.068
23,CGCGGACA,-0.102 ± 0.039
24,AACAGACT,0.125 ± 0.061
25,TCCGGTCA,-0.19 ± 0.054

row,Sequence,PBM 8-mer E-score
1,AATACATT,0.132 ± 0.098
2,CATTGGCA,-0.0219 ± 0.039
3,CCCCGCCC,0.369 ± 0.062
4,ACCGCACC,-0.0552 ± 0.13
5,ATAATTCG,0.147 ± 0.059
6,GAGTCTTA,-0.0474 ± 0.024
7,GTCATGTA,0.0154 ± 0.027
8,CGATAAAA,0.0372 ± 0.13
9,AATAAAAG,0.206 ± 0.037
10,AGGTGGAT,0.0366 ± 0.1
11,ACCACGTA,0.0522 ± 0.0021
12,ACATCACG,0.0554 ± 0.057
13,GCCCTGAC,0.0594 ± 0.023
14,ATGTAAAA,0.268 ± 0.011
15,ACGGGATG,-0.083 ± 0.16
16,ACTACAGT,0.0566 ± 0.059
17,CATGCTGC,0.183 ± 0.089
18,AGACGTCG,-0.117 ± 0.066
19,GCGTGGAA,0.179 ± 0.049
20,TTCATAAA,0.0506 ± 0.062
21,TAAGAACA,0.243 ± 0.099
22,GTTTAAAA,0.0508 ± 0.026
23,AGTAAACA,0.177 ± 0.012
24,GATAATTA,0.157 ± 0.17
25,ATCTAAGG,0.00267 ± 0.011

row,Sequence,PBM 8-mer E-score
1,AATCATGA,0.134 ± 0.038
2,GTACTAAA,0.0526 ± 0.051
3,ATAAATAC,0.295 ± 0.022
4,TCCGGACA,-0.0731 ± 0.033
5,ACATAAAT,0.249 ± 0.026
6,AGGAGGTA,-0.168 ± 0.047
7,GGTCGGAA,-0.0727 ± 0.14
8,TATTACAA,0.181 ± 0.024
9,ACGTGAGA,0.208 ± 0.0048
10,CGCGGGGA,-0.172 ± 0.12
11,CCGCAGAG,-0.0777 ± 0.023
12,ACGTGCTG,0.212 ± 0.025
13,GCATTTTA,0.16 ± 0.072
14,AGGTGACG,-0.053 ± 0.045
15,AGGTGACT,-0.0287 ± 0.06
16,ACGGCCAT,-0.0405 ± 0.11
17,ATGCTTTC,0.174 ± 0.051
18,AATTTATG,0.237 ± 0.005
19,CCACGTTA,0.3 ± 0.019
20,AATTAATG,0.166 ± 0.16
21,CCTCCCCA,0.258 ± 0.065
22,AAATTACG,0.0856 ± 0.02
